The source of these data is publication PMC7862700, “An all-to-all approach to the identification of sequence-specific readers for epigenetic DNA modifications on cytosine”.

Holding throughout (test): DAPPL (digital affinity profiling via proximity ligation, sequencing); 10 mM Tris-HCl pH 7.5, 50 mM NaCl, 1 mM DTT, 4% glycerol, room temperature, 30 min; GST-TFs on glutathione beads, 16-mer random dsDNA library, 0.1% formaldehyde crosslink after washing; high values mean tight binding
What all share (settings): protein: recombinant; tags: N-terminal GST; dsDNA, one strand shown

For one assay, the target named is T1, ERF (Homo sapiens, UniProt P50548 1-548).
T1 sequence: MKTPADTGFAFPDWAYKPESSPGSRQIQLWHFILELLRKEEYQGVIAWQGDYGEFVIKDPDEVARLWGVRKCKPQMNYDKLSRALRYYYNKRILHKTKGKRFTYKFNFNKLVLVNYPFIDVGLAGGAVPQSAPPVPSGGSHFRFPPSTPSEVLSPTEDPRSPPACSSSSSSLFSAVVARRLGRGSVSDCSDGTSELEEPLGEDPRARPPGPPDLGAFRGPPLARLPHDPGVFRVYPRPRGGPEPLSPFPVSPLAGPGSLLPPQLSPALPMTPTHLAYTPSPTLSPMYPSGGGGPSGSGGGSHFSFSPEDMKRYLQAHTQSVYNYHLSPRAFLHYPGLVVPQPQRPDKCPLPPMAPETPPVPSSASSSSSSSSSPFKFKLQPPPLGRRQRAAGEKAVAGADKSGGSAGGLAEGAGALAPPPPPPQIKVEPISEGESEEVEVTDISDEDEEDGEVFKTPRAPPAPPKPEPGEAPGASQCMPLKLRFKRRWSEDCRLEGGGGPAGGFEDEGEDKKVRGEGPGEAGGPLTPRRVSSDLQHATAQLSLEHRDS
Put shortly:
(§1)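 Yeast served to express human transcription factors as GST fusions, which were then captured on glutathione beads and labelled with DNA barcodes. Pooled with a tag-only sample, they were incubated with 200 nmole of a 16-mer random double-stranded DNA library for 30 min at room temperature in Tris/NaCl/DTT/glycerol buffer, washed, crosslinked with 0.1% formaldehyde, ligated by proximity, amplified by PCR and sequenced. Dividing each hexamer's read frequency for a factor by its frequency for the tag-only sample gives the binding signal.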

The target of a further assay is T2, ETV3L (Homo sapiens, UniProt Q6ZN32 1-361).
T2 sequence: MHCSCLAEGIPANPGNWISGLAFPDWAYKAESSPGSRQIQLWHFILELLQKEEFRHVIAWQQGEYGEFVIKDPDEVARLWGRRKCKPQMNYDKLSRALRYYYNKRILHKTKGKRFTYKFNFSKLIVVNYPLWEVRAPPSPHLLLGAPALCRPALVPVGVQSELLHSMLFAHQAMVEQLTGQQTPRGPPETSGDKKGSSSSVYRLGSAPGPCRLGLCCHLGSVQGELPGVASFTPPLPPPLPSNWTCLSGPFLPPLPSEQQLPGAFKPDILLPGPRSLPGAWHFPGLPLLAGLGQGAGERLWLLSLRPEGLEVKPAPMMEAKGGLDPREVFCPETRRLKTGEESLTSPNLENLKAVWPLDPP
Put shortly: as §1

For a further assay, the target named is T3, ETS2 (Homo sapiens, UniProt P15036 1-469).
T3 sequence: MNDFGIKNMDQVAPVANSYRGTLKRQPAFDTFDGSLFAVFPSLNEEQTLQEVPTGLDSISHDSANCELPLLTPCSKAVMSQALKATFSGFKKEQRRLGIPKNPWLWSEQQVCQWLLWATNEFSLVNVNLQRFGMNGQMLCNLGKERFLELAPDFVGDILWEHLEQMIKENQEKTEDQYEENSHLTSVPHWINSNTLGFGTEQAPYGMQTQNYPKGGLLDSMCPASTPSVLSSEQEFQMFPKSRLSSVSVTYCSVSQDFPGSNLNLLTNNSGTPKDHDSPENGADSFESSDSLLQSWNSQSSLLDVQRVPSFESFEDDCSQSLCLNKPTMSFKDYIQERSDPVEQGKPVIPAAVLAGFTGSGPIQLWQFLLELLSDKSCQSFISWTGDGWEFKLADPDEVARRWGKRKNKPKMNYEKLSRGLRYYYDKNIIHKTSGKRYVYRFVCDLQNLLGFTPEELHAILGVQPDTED
Put shortly:
as §1

A further assay deals with T4, SPDEF (Homo sapiens, UniProt O95238 1-335).
T4 sequence: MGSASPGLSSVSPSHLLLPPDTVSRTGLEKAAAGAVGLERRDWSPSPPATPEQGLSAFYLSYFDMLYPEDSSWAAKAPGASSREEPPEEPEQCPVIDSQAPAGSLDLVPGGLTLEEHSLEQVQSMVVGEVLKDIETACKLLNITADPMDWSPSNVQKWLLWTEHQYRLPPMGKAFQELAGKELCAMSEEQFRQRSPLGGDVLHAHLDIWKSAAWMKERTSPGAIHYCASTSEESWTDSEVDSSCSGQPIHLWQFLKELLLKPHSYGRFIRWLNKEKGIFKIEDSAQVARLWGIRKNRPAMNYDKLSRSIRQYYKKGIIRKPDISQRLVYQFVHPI
Put shortly:
as §1

The target in the next assay is T5, ETV7 (Homo sapiens, UniProt Q9Y603 1-341).
T5 sequence: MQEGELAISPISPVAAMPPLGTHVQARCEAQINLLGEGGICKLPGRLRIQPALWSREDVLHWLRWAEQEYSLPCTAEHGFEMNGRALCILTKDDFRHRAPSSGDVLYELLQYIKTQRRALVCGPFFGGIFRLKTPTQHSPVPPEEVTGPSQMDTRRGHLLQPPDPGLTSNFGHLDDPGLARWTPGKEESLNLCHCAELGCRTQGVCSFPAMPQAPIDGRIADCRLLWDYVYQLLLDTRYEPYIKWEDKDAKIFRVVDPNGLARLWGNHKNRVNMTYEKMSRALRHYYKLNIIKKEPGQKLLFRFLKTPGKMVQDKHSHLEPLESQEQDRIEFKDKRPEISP
In outline:
as §1

The target in another assay is T6, ELF5 (Homo sapiens, UniProt Q9UKW6-2 1-255).
T6 sequence: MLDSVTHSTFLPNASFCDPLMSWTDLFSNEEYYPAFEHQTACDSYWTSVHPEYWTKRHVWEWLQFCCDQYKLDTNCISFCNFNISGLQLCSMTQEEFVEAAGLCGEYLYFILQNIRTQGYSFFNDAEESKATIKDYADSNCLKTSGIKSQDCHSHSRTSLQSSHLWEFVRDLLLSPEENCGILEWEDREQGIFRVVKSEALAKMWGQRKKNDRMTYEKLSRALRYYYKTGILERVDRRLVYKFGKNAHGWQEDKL
In outline: as §1

Another assay addresses T7, ETV3 (Homo sapiens, UniProt P41162-2 1-143).
T7 sequence: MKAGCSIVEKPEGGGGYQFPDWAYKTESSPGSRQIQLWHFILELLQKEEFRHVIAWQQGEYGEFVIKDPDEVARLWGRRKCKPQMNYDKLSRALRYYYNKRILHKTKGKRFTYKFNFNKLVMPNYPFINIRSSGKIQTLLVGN
Put shortly:
as §1

For a further assay, the target named is ETV6 (Homo sapiens, UniProt P41212 1-452). In outline: as §1
ETV6, sequence (P41212 whole entry): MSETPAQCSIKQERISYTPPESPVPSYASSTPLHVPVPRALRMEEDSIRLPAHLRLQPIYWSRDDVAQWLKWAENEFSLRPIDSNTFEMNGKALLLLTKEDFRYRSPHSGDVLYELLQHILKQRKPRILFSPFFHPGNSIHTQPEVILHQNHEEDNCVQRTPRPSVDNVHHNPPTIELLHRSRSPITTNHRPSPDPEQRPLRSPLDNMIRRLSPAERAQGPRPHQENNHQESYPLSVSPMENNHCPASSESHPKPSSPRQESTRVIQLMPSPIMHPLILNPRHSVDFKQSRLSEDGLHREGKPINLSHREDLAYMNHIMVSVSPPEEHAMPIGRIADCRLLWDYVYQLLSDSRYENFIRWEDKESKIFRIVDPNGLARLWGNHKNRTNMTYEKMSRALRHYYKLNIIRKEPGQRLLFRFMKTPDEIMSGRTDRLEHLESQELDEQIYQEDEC

GTTACT: the binding signal is 1.24 fold enrichment (6-mer frequency, TF over GST control) with ERF; 1.1 fold enrichment (6-mer frequency, TF over GST control) in the assay with ETV3L; 1.21 fold enrichment (6-mer frequency, TF over GST control) in the assay with ETS2; 1.18 fold enrichment (6-mer frequency, TF over GST control) with SPDEF; 1.25 fold enrichment (6-mer frequency, TF over GST control) in the assay with ETV7; 1.17 fold enrichment (6-mer frequency, TF over GST control) with ELF5. Moreover, the binding signal in the assay with ETV3 was 1.28 fold enrichment (6-mer frequency, TF over GST control); with ETV6, 1.21 fold enrichment (6-mer frequency, TF over GST control).

Regarding CTCCGT, the binding signal in the assay with ERF is 1.07 fold enrichment (6-mer frequency, TF over GST control); in the assay with ETV3L, 1.19 fold enrichment (6-mer frequency, TF over GST control); in the assay with ETS2 it was 1.22 fold enrichment (6-mer frequency, TF over GST control); with SPDEF, 1.05 fold enrichment (6-mer frequency, TF over GST control); in the assay with ETV7 it was 1.33 fold enrichment (6-mer frequency, TF over GST control); with ELF5, 1.14 fold enrichment (6-mer frequency, TF over GST control). For the same sequence, the binding signal with ETV3 was 1.22 fold enrichment (6-mer frequency, TF over GST control); with ETV6 it was 1.16 fold enrichment (6-mer frequency, TF over GST control).

In the case of CTTTAC, the binding signal in the assay with ERF is 1.3 fold enrichment (6-mer frequency, TF over GST control); with ETV3L it was 1.46 fold enrichment (6-mer frequency, TF over GST control); with ETS2 it was 1.36 fold enrichment (6-mer frequency, TF over GST control); in the assay with SPDEF, 1.35 fold enrichment (6-mer frequency, TF over GST control); in the assay with ETV7, 1.38 fold enrichment (6-mer frequency, TF over GST control); in the assay with ELF5 it was 1.35 fold enrichment (6-mer frequency, TF over GST control). Besides, the binding signal with ETV3 was 1.39 fold enrichment (6-mer frequency, TF over GST control); with ETV6, 1.41 fold enrichment (6-mer frequency, TF over GST control).

Regarding TACGGC, the binding signal with ERF was 1.32 fold enrichment (6-mer frequency, TF over GST control); with ETV3L, 1.26 fold enrichment (6-mer frequency, TF over GST control); with ETS2 it was 1.22 fold enrichment (6-mer frequency, TF over GST control); with SPDEF, 1.18 fold enrichment (6-mer frequency, TF over GST control); with ETV7, 1.13 fold enrichment (6-mer frequency, TF over GST control); in the assay with ELF5, 1.2 fold enrichment (6-mer frequency, TF over GST control). Besides, the binding signal with ETV3 is 1.21 fold enrichment (6-mer frequency, TF over GST control); in the assay with ETV6, 1.2 fold enrichment (6-mer frequency, TF over GST control).

For the sequence TGATAT, the binding signal in the assay with ERF was 1.02 fold enrichment (6-mer frequency, TF over GST control); with ETV3L, 1.09 fold enrichment (6-mer frequency, TF over GST control); in the assay with ETS2, 1.12 fold enrichment (6-mer frequency, TF over GST control); with SPDEF it was 1.18 fold enrichment (6-mer frequency, TF over GST control); with ETV7, 1.03 fold enrichment (6-mer frequency, TF over GST control); with ELF5, 1.09 fold enrichment (6-mer frequency, TF over GST control). In addition, the binding signal is 1.15 fold enrichment (6-mer frequency, TF over GST control) with ETV3 and 1.06 fold enrichment (6-mer frequency, TF over GST control) with ETV6.

Take AATATA: the binding signal with ERF was 1.39 fold enrichment (6-mer frequency, TF over GST control); with ETV3L it was 1.31 fold enrichment (6-mer frequency, TF over GST control); with ETS2, 1.34 fold enrichment (6-mer frequency, TF over GST control); with SPDEF it was 1.23 fold enrichment (6-mer frequency, TF over GST control); with ETV7 it was 1.36 fold enrichment (6-mer frequency, TF over GST control); with ELF5, 1.33 fold enrichment (6-mer frequency, TF over GST control). Further, the binding signal with ETV3 is 1.35 fold enrichment (6-mer frequency, TF over GST control); with ETV6 it was 1.36 fold enrichment (6-mer frequency, TF over GST control).

In the case of TAACCA, the binding signal is 1.1 fold enrichment (6-mer frequency, TF over GST control) in the assay with ERF; 1.13 fold enrichment (6-mer frequency, TF over GST control) in the assay with ETV3L; 1.12 fold enrichment (6-mer frequency, TF over GST control) in the assay with ETS2; 1.05 fold enrichment (6-mer frequency, TF over GST control) with SPDEF; 1.09 fold enrichment (6-mer frequency, TF over GST control) in the assay with ETV7; 1.09 fold enrichment (6-mer frequency, TF over GST control) in the assay with ELF5. Further, the binding signal is 1.13 fold enrichment (6-mer frequency, TF over GST control) with ETV3 and 1.04 fold enrichment (6-mer frequency, TF over GST control) with ETV6.
